Screens: PubChem, National Center for Advancing Translational Sciences (NCATS)
A selection: hits, their analogues and other compounds. The true share with any hit is near 2.7%.
ALOX12 inh = Primary qHTS assay for inhibitors of human arachidonate 12S-lipoxygenase (ALOX12): Round 2. Potency, µM (series often up to 108 µM), usual class: inhibitors. purified 12hLO, xylenol orange hydroperoxide absorbance. AID 1671190, 2021. 580,000 compounds, 1.1% hits
Target sequence (P18054 whole entry, looked up): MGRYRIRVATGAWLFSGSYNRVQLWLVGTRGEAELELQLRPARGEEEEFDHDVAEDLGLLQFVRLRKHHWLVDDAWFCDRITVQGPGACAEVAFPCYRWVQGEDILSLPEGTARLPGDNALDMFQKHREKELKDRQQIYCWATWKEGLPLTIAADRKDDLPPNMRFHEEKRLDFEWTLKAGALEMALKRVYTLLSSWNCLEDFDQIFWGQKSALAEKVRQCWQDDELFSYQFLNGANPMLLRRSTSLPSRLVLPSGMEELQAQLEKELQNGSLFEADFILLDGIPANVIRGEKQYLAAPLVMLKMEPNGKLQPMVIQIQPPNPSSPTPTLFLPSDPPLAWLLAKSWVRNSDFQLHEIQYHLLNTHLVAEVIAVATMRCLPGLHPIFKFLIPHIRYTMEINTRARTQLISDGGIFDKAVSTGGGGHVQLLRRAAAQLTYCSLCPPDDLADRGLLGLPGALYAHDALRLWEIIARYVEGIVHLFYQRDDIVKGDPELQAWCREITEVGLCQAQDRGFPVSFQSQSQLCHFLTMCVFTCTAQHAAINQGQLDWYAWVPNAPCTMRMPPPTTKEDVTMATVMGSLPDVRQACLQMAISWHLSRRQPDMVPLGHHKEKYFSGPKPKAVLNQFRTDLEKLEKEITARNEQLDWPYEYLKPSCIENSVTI
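Hydroperoxide product was detected by ferrous iron/xylenol orange as the 573 to 405 nm absorbance ratio. Arachidonic acid at 40 uM (final) was turned over for 30 min at room temperature by 150 nM human 12hLO, pH 7.0 Hepes buffer, after 15 min compound preincubation.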
Nrf2 inh = Nrf2 qHTS screen for inhibitors. A549 ARE-Fluc reporter, luciferase luminescence, 18-24 h. Potency, µM (titrated, usually from 46 µM), hits mostly inhibitors. 360,000 compounds, 2.1% hits. AID 504444, 2011; also: nearly all actives have a fitted effect of over 60% in size
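Reporter: ARE-Fluc in A549. Exposure: 18-24 h, 37 °C, 5% CO2, 5% FBS OPTI-MEM. Readouts: fluorescent cytotoxicity (CellTiter-Fluor), then luminescent Nrf2 signal after BugLite.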
LDHA inh = qHTS assay for inhibitors of human lactate dehydrogenase. L-lactate dehydrogenase A chain (Homo sapiens), P00338. purified LDHA, NADH/diaphorase-resazurin fluorescence; hits give low values. activity change, % (values are at about 110 or 230 µM). 480,000 compounds, 0.15% hits; in the data active = activity change below about -30%; inconclusive = mostly about -25% to -30%
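Remaining NADH was detected by diaphorase (0.133 mg/mL) converting 37 µM resazurin to fluorescent resorufin, read at 0 and 20 minutes. The preceding 5-minute room-temperature reaction used 2 nM LDHA, 0.2 mM sodium pyruvate and 0.06 mM NADH at pH 7.4.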
Nrf2 activator = qHTS of Nrf2 Activators; AREc32 ARE-luciferase reporter (MCF7-derived line), luminescence, 24 h; Potency, µM (titrated, usually from 46.1 µM), most hits filed as activators; 410,000 compounds, 0.31% hits; also: nearly all actives have a fitted effect of over 65% in size
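Steps: seed AREc32_Fluc cells (1000/well, 5% FBS OPTI-MEM); incubate overnight at 37 deg C; add 23 nL compound; incubate 24 hr; add Steady-Glo; hold 30 min RT; read luminescence.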
ERG-DNA inh = qHTS for Small Molecule Inhibitors of the ERG Ets/DNA interaction; 370,000 compounds, 0.028% hits; Potency, µM (highest dose often 76.9 µM), hits mostly inhibitors; fluorescence polarization, His-ERG Ets domain / labelled DNA; AID 624246, 2012; active = well fitted inhibition curve with a large enough effect in the polarisation, with a control signal flat; inconclusive = small, poorly fitted or top-dose-only effect, or effect the other way, or a change in a side signal; inactive = no such curve, though single readings can be large or run the other way; the % refers to the polarisation;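 also: polarization taken with two DNA probes labelled with fluorescein and Texas red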
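His-tagged ERG Ets domain (1 uM in the protein solution; 300mM KCl, 50mM Tris-HCl, 1mM EDTA, 1mM DTT, pH 7.5) received compound, then a probe mix of 5 nM fluorescein-DNA and 100nM Texas-615-DNA. Fluorescence polarization was read for both dyes.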
A549 tox = Nrf2 qHTS screen for inhibitors: counterscreen for cytotoxicity; A549 ARE-Fluc cells, CellTiter-Fluor viability, 18-24 h; Potency, µM (top dose mostly 46 µM), usual class: inhibitors; 390,000 compounds, 0.16% hits
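A549 ARE-Fluc cells in 5% FBS OPTI-MEM, 5000 cells/well, rested 2 h then exposed to compounds in concentration-response for 18-24 h at 37 °C. Viability by CellTiter-Fluor fluorescence (Ex 405/Em 525) after 30 min; luciferase luminescence (BugLite, 15 min, RT) read afterwards.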
A number is an active result; – = inactive; ? = inconclusive; · = no result shown; ! = not confirmed by another sample. Unless noted, calls follow the shape of the dose curve; as a rule, active = well fitted curve in the direction sought with a large enough effect; inconclusive = small, poorly fitted or top-dose-only effect, or another doubt; inactive = no such curve, though single readings can be large; an effect the other way counts as inactive or inconclusive.

SMILES	ALOX12 inh	Nrf2 inh	LDHA inh	Nrf2 activator	ERG-DNA inh	A549 tox
COc1ccc(-c2nn(C)c(=O)c3ccccc23)cc1NC(=O)c1ccc(Cl)cc1	?	·	–	·	·	·
CCc1ccc(-n2nnc(-c3nsc(NC(=O)c4ccccc4Cl)n3)c2C)cc1	–	18µM	–	–	–	–
CCN(CC)CCC(=O)Nc1cccc2c1C(=O)c1ccccc1C2=O	–	16µM	–	–	–	21µM
COc1ccc(NC(=O)N(Cc2nnc3n2CCCCC3)c2ccc3c(c2)OCO3)cc1	?	·	–	·	·	·
CSc1nsc(SCC(=O)Nc2ccc(O)c(C(=O)O)c2)n1	39.8µM	–	–	–	–	–
CC1CCC(=NNC(=O)c2ccc(Br)o2)CC1 (configuration not stated)	–	·	–	·	·	·
COC(=O)c1ccc(OCC(=O)c2ccccc2OC)cc1	20µM	–	–	–	–	–
COc1cc(/C=C(\C#N)c2nc3ccc(C)cc3[nH]2)cc([N+](=O)[O-])c1O	45µM	?	–	–	–	21µM
O=C(O)CCNc1c(-c2ccc(F)cc2)nc2cnccn12	35µM	·	·	·	·	·
Cc1ccc(C2=NOC(=O)/C2=C\C=C\c2ccccc2)cc1	1.1µM	?	–	–	–	?
C=CCn1c(C)cc(-c2csc(NC(=O)C3CCN(c4ncnc5sc(C)c(C)c45)CC3)n2)c1C	–	–	–	–	–	–
CCCN1C(=O)/C(=C/c2c(N3CCNC(=O)C3CC(=O)OCC)nc3c(C)cccn3c2=O)SC1=S (configuration not stated)	·	20.6µM	–	–	–	?
O=C(Nc1ccc(Cl)c(C(F)(F)F)c1)c1ccc(F)cc1	?	·	–	·	·	·
S=C(Nc1ccc(Cl)c(Cl)c1)NC1CC1	?	·	–	·	·	·
O=C(Cc1ccc(Cl)cc1)NNC(=O)C1CCCCC1	–	·	–	·	·	·
CCC(C(=O)NCc1ccc(OC)c(OC)c1)n1nc(C)c2c(C)n(-c3ccc(C)cc3)nc2c1=O (configuration not stated)	–	26µM	–	–	–	–
N#Cc1cccc(NCc2cc(Br)ccc2F)c1	?	·	–	·	·	·
CCC(C(=O)Nc1ccccc1F)n1nc(C)c2c(C)n(-c3ccccc3)nc2c1=O (configuration not stated)	–	–	–	–	–	–
CCOc1ccccc1NC(=O)C(C)Oc1ccc(-n2cnnn2)cc1 (configuration not stated)	–	·	–	·	·	·
COc1ccc(-c2nc3c(s2)CN(C(C(=O)O)c2c[nH]c4ccc(CO)cc24)CC3)cc1OC (configuration not stated)	?	·	–	·	·	·
Cc1ccc(C2=C(O)C(=O)N(Cc3ccccn3)C2c2ccccc2)cc1 (configuration not stated)	–	·	–	·	·	·
S=C1NC2=C(CCc3ccccc32)C(c2ccc(Cl)cc2)N1 (configuration not stated)	28.2µM	·	–	·	·	·
CCCN(CC(=O)Nc1ccc(F)c(F)c1F)C(=O)C1CC(=O)N(Cc2ccccc2)C1 (configuration not stated)	?	–	–	–	35.5µM	–
CCOC(=O)c1c(NC(=O)C[n+]2ccc(Cc3ccccc3)cc2)sc(C)c1C	44.7µM	–	–	–	–	–
C[C@H](NC(=O)N1CCn2c1nc1ccccc12)C(=O)NC1CCCCC1	–	–	–	–	–	–
SMILES	ALOX12 inh	Nrf2 inh	LDHA inh	Nrf2 activator	ERG-DNA inh	A549 tox
O=[N+]([O-])/C=C/c1cn(Cc2ccccc2)c2ccccc12	–	–	–	–	–	–
Cc1ccc(S(=O)(=O)N(CC(=O)NC(C(C)C)C(C)C)c2ccccc2C)cc1	–	·	–	·	·	·
CC(C)(C)OC(=O)NCCCCCNC(=O)c1[nH]cnc1C(=O)N[C@@H](CCCCNC(=O)OC(C)(C)C)C(=O)OC(C)(C)C	·	23µM	–	–	–	–
O=C(Nc1nccs1)C1CCN(S(=O)(=O)c2c(Cl)cccc2Cl)CC1	–	16µM	–	–	–	–
C/C(=N\Nc1nc2ccccc2s1)c1cccs1	?	?	–	?	–	–
N#Cc1cnc2ccccc2c1N1CCCCCC1	?	·	–	·	·	·
O=C(NCc1ccccc1)C(c1ccc(C(F)(F)F)cc1)n1c(=O)c(-c2ccco2)nc2ccccc21 (configuration not stated)	5.01µM	·	–	·	·	·
C=CCN=c1scc(-c2ccco2)n1/N=C/c1ccc(O)c(O)c1O	18µM	–	–	?	–	–
COc1ccc(NC(=O)c2cc3c(OC)cc(OC)c(OC)c3[nH]2)cc1	–	·	–	·	·	·
Cc1ccc(NC(=O)CCCN2C(=O)c3cccc4cccc(c34)C2=O)cc1	–	15µM	–	–	–	?
Cc1noc(C)c1CNCC1(COc2cnccn2)C[C@@H](O)[C@@H](O)C1 (some centres not stated)	–	·	·	·	·	·
CC(=NNC(=O)c1ccncc1)c1ccccc1O	–	?	–	–	–	–
CN(C)S(=O)(=O)c1ccc(NC(=O)N2CCN(c3cccc(C(F)(F)F)c3)CC2)cc1	–	23µM	–	–	–	?
COc1ccccc1C1CN(c2ccccc2)N=C1c1cccs1 (configuration not stated)	6.31µM	–	–	–	·	?
Oc1ccc(CNCc2ccccc2F)c2cccnc12	·	1.3µM	–	·	·	–
Cc1cc(C)c2oc(C(=O)Nc3nnc(SCc4ccc(F)cc4)s3)cc(=O)c2c1	–	·	–	·	·	·
Cc1nc2ccc(C(=O)NCC3CN(Cc4ccccc4)CCO3)cc2nc1C (configuration not stated)	–	·	–	·	·	·
COCCNc1ncnc2ccc(-c3ccccc3C(F)(F)F)cc12	20µM	·	·	·	·	·
Cc1ccc2[nH]cc(CCNC(=O)CCc3ccccc3)c2c1	–	·	–	·	·	·
C=CCNC(=O)NC(=O)CN(C)CCOc1cccc(C)c1	?	·	–	·	·	·
Cc1ccc(NC2Sc3ccccc3NC2=O)cc1 (configuration not stated)	7.1µM	–	–	–	–	–
CNC(=O)c1cc2cc(N(C)S(=O)(=O)c3ccc(Cl)cc3)ccc2s1	–	·	–	·	·	·
Cc1cccc(-c2cc(=O)c3cc(NC(=O)c4ccccc4C)ccc3o2)c1	?	·	–	·	·	·
Cn1c(=O)c2c(n(C)c1=O)n(CC(=O)NC(C)(C)C)c(=O)n2C	?	·	–	·	·	·
